Source: PubChem BioAssay
Cycloheximide cs: affects cycloheximide protein synthesis inhibition readout, counter-screen. max response, %. AID 2314. cell reporter, cycloheximide protein synthesis inhibition counterscreen. 300,000 tested, 12% active; in the data active means max response mostly above about 13%, no sharp cut-off; inactive means mostly below about 14%; further: read at 38.3 µM for the half of the compounds with a filed dose; 0% is about no effect
FBPA Giardia inh: inhibitors of Giardia lamblia fructose-1,6-bisphosphate aldolase. A8B2U2. purified Giardia FBPA. Potency, µM (titrated, usually from 59.6 µM), inactives show at the top dose activity, negative = inhibition, hits mostly inhibitors. 290,000 tested, 0.71% active; further: potency means the concentration at half of the fitted maximal effect; on the % scale 0 is the no-effect control and ±100 the full control effect; nearly all actives have a fitted effect of over 55% in size
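40 nM FBPA preincubated 10 min at RT with compound (up to 57.5 uM final), then substrate plus GAPDH/TPI/NAD/arsenate coupling and diaphorase/resazurin added. Fluorescence read after 20 min at RT, 525/598 nm.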
Shiga toxin inh: inhibitors of Shiga toxin in Vero cells. 290,000 tested, 9.2% active. Vero cells, Shiga toxin protein synthesis inhibition reporter. inhibition, % at 38.7 µM; in the data active means inhibition mostly above about 28%, no sharp cut-off; inactive means mostly below about 43%; further: 0% is about no effect
Sm TGR block: blocks Schistosoma mansoni thioredoxin glutathione reductase; 360,000 tested, 3% active; purified TGR, DTNB reduction, TNB absorbance 405 nm; Q962Y6; Potency, µM (doses to about 114 µM), for the others: top-dose activity change, negative = inhibition, actives largely listed as inhibitors; further: potency means the concentration at half of the fitted maximal effect; on the % scale 0 is the no-effect control and ±100 the full control effect; nearly all actives have a fitted effect of over 60% in size
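TGR 20 nM + NADPH 100 uM (dispensed conc.), cpd preinc 15 min RT; start with NADPH (500 uM addition) then DTNB (15 mM addition). Kinetic TNB absorbance, 405 nm filter. Four-parameter Hill fit across titration.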
TbPYK inhibitor: blocks Trypanosoma brucei pyruvate kinase; TbPYK enzyme, Kinase-Glo Plus ATP luminescence, 45 min; 410,000 tested, 0.12% active; AID 624173; Potency, µM (highest dose often 76.8 µM), for the others: at the top dose activity, negative = inhibition, most hits filed as inhibitors; further: potency means the concentration at half of the fitted maximal effect; on the % scale 0 is the no-effect control and ±100 the full control effect; nearly all actives have a fitted effect of over 50% in size
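Activity of T. brucei pyruvate kinase was followed by Kinase-Glo Plus luminescence after the enzyme reacted 45 min at room temperature with 130 uM ADP (final) and substrate. Test compounds were added before ADP at multiple concentrations.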
LmPK inhibitor: blocks Leishmania mexicana pyruvate kinase activity | Potency, µM (highest dose often 57.5 µM), for the others: top-dose activity change, negative = inhibition, usual class: inhibitors | purified LmPK, Kinase-Glo ATP luminescence, 1 h | Q27686 | 290,000 tested, 0.37% active; further: potency means the concentration at half of the fitted maximal effect; on the % scale 0 is the no-effect control and ±100 the full control effect
Target sequence (Q27686 whole entry, looked up): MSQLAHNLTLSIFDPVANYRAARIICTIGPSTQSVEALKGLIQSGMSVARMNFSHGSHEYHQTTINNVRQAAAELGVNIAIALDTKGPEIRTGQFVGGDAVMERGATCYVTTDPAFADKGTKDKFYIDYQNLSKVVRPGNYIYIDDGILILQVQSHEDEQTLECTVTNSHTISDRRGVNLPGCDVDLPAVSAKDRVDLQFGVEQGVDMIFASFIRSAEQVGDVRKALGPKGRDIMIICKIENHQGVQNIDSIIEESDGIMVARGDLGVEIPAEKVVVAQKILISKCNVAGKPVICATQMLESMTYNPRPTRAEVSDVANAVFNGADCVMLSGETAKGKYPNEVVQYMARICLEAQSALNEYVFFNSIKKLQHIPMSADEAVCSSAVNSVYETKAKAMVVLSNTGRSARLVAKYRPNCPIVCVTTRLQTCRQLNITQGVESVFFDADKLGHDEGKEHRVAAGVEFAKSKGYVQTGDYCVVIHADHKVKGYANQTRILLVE
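Purified LmPK (0.1 nM) with 0.5 mM PEP and 0.1 mM ADP in imidazole buffer pH 7.2 with MgCl2/KCl, 1 h at room temperature. ATP formed was read by luciferase luminescence and normalized to no-enzyme and uninhibited controls.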
The depositor's hits bear a star; [ ] = dose if it differs, or a comment. Many of the other results were omitted from the sample, so hits are more common in it than they were. Unless noted, the call rests on the fitted dose curve; in most records, active means well fitted curve in the direction sought with a large enough effect; inconclusive means small, poorly fitted or top-dose-only effect, or another doubt; inactive means no such curve, though single readings can be large; an effect the other way counts as inactive or inconclusive.

Screening Cc1cc(C)c(C(=O)CN2C(=O)NC3(CCCCCC3)C2=O)cc1C returned Cycloheximide cs 53*, FBPA Giardia inh 2%, Shiga toxin inh 41*, Sm TGR block -3%, TbPYK inhibitor 3% and LmPK inhibitor -1%.
Screening CSc1ccccc1NC(=O)Nc1cccc(F)c1 returned Cycloheximide cs 22*, FBPA Giardia inh -11%, Shiga toxin inh 41*, Sm TGR block 13%, TbPYK inhibitor -4% and LmPK inhibitor -28%.
O=C(c1noc2c1CCCCC2)N1CCN(c2cccc(C(F)(F)F)c2)CC1 was read as Sm TGR block 0% and TbPYK inhibitor 7%.
`CCN1/C(=C/C=C/c2oc3ccc(-c4ccccc4)cc3[n+]2CC)Oc2ccc(-c3ccccc3)cc21` gave Cycloheximide cs -7, FBPA Giardia inh 10%, Shiga toxin inh -35, Sm TGR block 40µM*, TbPYK inhibitor -4% and LmPK inhibitor -9%.
Cc1c(Cc2ccccc2)c(=O)oc2cc(OCC(=O)N3CCC(C(N)=O)CC3)ccc12 was read as Cycloheximide cs -2, FBPA Giardia inh 0%, Shiga toxin inh 10, Sm TGR block 15%, TbPYK inhibitor 14% and LmPK inhibitor 1%.
Screening COc1cccc(NC(=O)C2CCCN(c3ncnc4onc(-c5ccc(F)cc5)c34)C2)c1 (configuration not stated) returned Sm TGR block 29% and TbPYK inhibitor 1%.
`COc1ccc(N=c2oc3ccccc3cc2C(=O)Nc2ccccn2)cc1OC` gave Cycloheximide cs 52*, FBPA Giardia inh 6%, Shiga toxin inh 98*, Sm TGR block 4%[57.1 µM] and LmPK inhibitor -21%.
Screening C/C(=N\N1CCCCCC1)c1c(O)n(-c2ccc(C)cc2)c(=O)[nH]c1=O returned Cycloheximide cs 43*, FBPA Giardia inh 0%, Shiga toxin inh active, Sm TGR block 0%, TbPYK inhibitor -8% and LmPK inhibitor 2%.
For CC(C)OC(=O)c1ccc(NC(=O)C2C3CC4OC(=O)C2C4C3)cc1 (configuration not stated) the results were Cycloheximide cs 33*, FBPA Giardia inh 6%, Shiga toxin inh 60*, Sm TGR block 0%, TbPYK inhibitor -4% and LmPK inhibitor -2%.
CN1C(=O)/C(=C/c2ccc(N3CCCCCC3)o2)C(=O)NC1=S was read as Cycloheximide cs 40*, FBPA Giardia inh -7%, Shiga toxin inh 64*, Sm TGR block 40µM*, TbPYK inhibitor -27% and LmPK inhibitor -20%.
For COc1cccc(C(=O)NCC(=O)N2CCC(C)CC2)c1 the results were Cycloheximide cs 25*, FBPA Giardia inh 10%, Shiga toxin inh 35, Sm TGR block 11%, TbPYK inhibitor -1% and LmPK inhibitor -4%.
For CCc1nccn1CCC(=O)N1CCc2c([nH]c3ccccc23)C1CC(C)C (configuration not stated) the results were Cycloheximide cs -2, FBPA Giardia inh 2%, Shiga toxin inh 4, Sm TGR block -2%, TbPYK inhibitor -7% and LmPK inhibitor 5%.
Screening CCN1CCN(C2=C(NS(=O)(=O)c3ccc(NC(C)=O)cc3)C(=O)c3ccccc3C2=O)CC1 returned Cycloheximide cs 22, Shiga toxin inh -2, Sm TGR block inconclusive, TbPYK inhibitor -7% and LmPK inhibitor -8%.
CC(=O)c1ccc(N2CCN(c3ncnc4c3c(-c3ccccc3)cn4-c3cccc(C)c3)CC2)cc1 was read as Sm TGR block 2% and TbPYK inhibitor 5%.
For CN(C)CCC=C1c2ccccc2C=Cc2ccccc21 the results were FBPA Giardia inh -2%, Sm TGR block 25µM* and TbPYK inhibitor 2%.
For CC1(OC(=O)c2ccco2)C(=O)C2=COC(C3CC3)=CC2=C(Br)C1=O (configuration not stated) the results were FBPA Giardia inh -12%.
FC(F)(F)c1cccc(N2CCN(c3ncnc4c3nc3n4CCCC3)CC2)c1 was read as Sm TGR block 4% and TbPYK inhibitor 2%.
c1ccc2c(c1)nc(Nc1ccc3c(c1)OCO3)c1nnnn12 was read as Cycloheximide cs 39*, FBPA Giardia inh -4%, Shiga toxin inh 130*, Sm TGR block 0%, TbPYK inhibitor -5% and LmPK inhibitor -1%.
Screening COc1ccc(-c2onc(C)c2C)cc1S(=O)(=O)Nc1cccc(C#N)c1 returned Sm TGR block 9% and TbPYK inhibitor 13%[15.4 µM].
For Cc1ccc(Cn2c(C)c3cnn(CC(=O)NCCc4ccc(Cl)cc4)c(=O)c3c2C)cc1 the results were Sm TGR block -3% and TbPYK inhibitor -3%.
For O=C1CC(N2CCOCC2)C(=O)N1Cc1ccc(N2CCCC2=O)cc1 (configuration not stated) the results were Cycloheximide cs -1, FBPA Giardia inh 2%, Shiga toxin inh -18, Sm TGR block -1%[11.4 µM], TbPYK inhibitor 2% and LmPK inhibitor 1%.
For CCc1cccc(NC(=O)CC(c2ccc(OC)cc2)N2Cc3ccccc3C2=O)c1 (configuration not stated) the results were Sm TGR block 6% and TbPYK inhibitor -1%.
O=C(NNC(=O)c1ccccc1F)c1ccc2[nH]c(=O)c(=O)[nH]c2c1 was read as Cycloheximide cs 34*, FBPA Giardia inh -14%, Shiga toxin inh 41*, Sm TGR block -10%, TbPYK inhibitor 4% and LmPK inhibitor 5%.
For Cc1cccc2cc(CN(Cc3nnnn3Cc3ccco3)C3CCCC3)c3nnnn3c12 the results were Cycloheximide cs 10, FBPA Giardia inh -3%, Shiga toxin inh 29*, Sm TGR block inconclusive, TbPYK inhibitor -2% and LmPK inhibitor 6%.
`CCCCNc1nc(C)nc2c1nc(-c1ccccc1)n2CCCN(C)C` gave FBPA Giardia inh 1%.
c1cncc(-c2nc(NCC3CCCO3)c3ccccc3n2)c1 (configuration not stated) was read as Cycloheximide cs -5, FBPA Giardia inh 14%, Shiga toxin inh -17, Sm TGR block -10%, TbPYK inhibitor 1% and LmPK inhibitor -3%.
Cc1onc(-c2ccccc2Cl)c1C(=O)Nc1ccc(CN2CCCC2)cc1 was read as Cycloheximide cs 2, FBPA Giardia inh -29%, Shiga toxin inh -22, Sm TGR block 79µM*, TbPYK inhibitor -6% and LmPK inhibitor 0%.
`Cc1nc(N2CCN(C(=O)c3ccco3)CC2)c2c3c(sc2n1)CC(C)CC3` (configuration not stated) gave Cycloheximide cs 11, FBPA Giardia inh -1%, Shiga toxin inh -7, Sm TGR block 0%, TbPYK inhibitor -4% and LmPK inhibitor 6%.
For COc1cc(C2C(C#N)=C(N)N(c3ccc(F)cc3)C3=C2S(=O)(=O)CC3)ccc1O (configuration not stated) the results were Cycloheximide cs 4, FBPA Giardia inh inconclusive, Shiga toxin inh 24, Sm TGR block 45µM*, TbPYK inhibitor inconclusive and LmPK inhibitor 0%.
Screening Oc1cc2ccccc2cc1-c1n[nH]c(=S)o1 returned Cycloheximide cs 0, FBPA Giardia inh 2%, Shiga toxin inh -17, Sm TGR block -6%, TbPYK inhibitor inconclusive and LmPK inhibitor inconclusive.
CC(C)(C)c1ccc(C(=O)Nc2nnc(Cc3c[nH]c4ccccc34)s2)cc1 was read as Cycloheximide cs 12, FBPA Giardia inh 1%, Shiga toxin inh 13, Sm TGR block 1%, TbPYK inhibitor 5% and LmPK inhibitor -2%.
